Over roughly 59,000 sequences, the read-out has its median near -0.00055; the lowest 2% begin near -2. Only a selection was taken, and the lowest values are over-represented in it overall.

The experiment can be described thus: Identification of proteins required for the processing of the EWS-FLI1 nascent transcript.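 Further: robust z of luciferase light less the median z of siRNAs with the same seed.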 The note with it: TC32 Ewing sarcoma NR0B1-luc vs CMV-luc (EWS-FLI1 target promoter against control promoter), 48 h; screened at 20 nM (by protocol). The essentials: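 Three siRNAs per gene, each in a separate well at 20 nM, were transfected into TC32 cells bearing either reporter construct. Luminescence was measured two days on, and per-gene comparison relied on seed-corrected Z values.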
Sequence UGGUAGUACACCUUGCAGC against C1orf111 displayed a seed-corrected z-score of -2.08.
ACAUCUAUCACAUCUAAGG against ZC3H13 had a seed-corrected z-score of 0.428.
With UGAUCUGCUAGGCAAGAGG against FASTKD1 the figure was -0.665; with UGACGUACAGCAUUGACAG against PHLPP2, 0.366.
Take UACAUGAAAAGCAAGGCUG against OR6B3: the seed-corrected z-score came out at 0.504.
With UCGGUUGUAUAUGUCAUCC against KIAA0100 the figure was 0.141.
Then AAUGAUCACAUCGAUAGUG against SGMS2, with -2.21; and AAACCUAUUCCUUCCAUUU against ARL6IP5, with 0.0394.
Then UACUCGAAGAUCAUCUUGG against MYO6, with -0.142; and UUAGUUGCAAGGCAUUCAG against FAM135A, with -4.23.
As for UAGGCGAUGAAGAGCGUGC against MC1R, the seed-corrected z-score was 0.184.
Take UUAGAGUUUGCGAAGCAGG against PSG11: the seed-corrected z-score came to 0.96.
With UGAGUUGAACACGUAGCCC against ALPI the figure was 0.286; with UUUGUUGCAGAAUACAUAG against CTH, -13.9.
Then UUUGGCAAGACUUAACUUG against SCGB1D2, with 0.678; and AAGUUUAUAUACACUUUUG against NDUFS6, with 0.771; and AAUUCCAAAACCAAUGUGC against MS4A12, with 0.147.
With UUCCGAAUGGAAACUCUGG against BCL7C the figure was 0.615; with UGAUGAUCUACACUGAUUC against FAM91A1, -2.35; with UCCCGAAUAACCAUUGAGC against RFX3, -0.206.
In turn, AUCGCUUUGAGGUUAGAGG against SYT3 displayed a seed-corrected z-score of -0.878.
As for UCAAGAGAAUUCUGUAAUC against C5orf60, the seed-corrected z-score is -0.0754.
Then UUGACUGUCACUGAGGUAG against SDK2, with -0.0428; and AAGGUAGGCAAAAUUAUCC against GALNT16, with 1.35; and UUCGUGGUCUUGCAGAAGC against LY6D, with -0.178.
Then ACAGGGACAAUGUAGGAAG against PRSS47, with -2.17.
With AUAGGCUUUAUCAAGAUCG against MPP5 the figure was 0.288.
The sequence UAUCUUGCAUAAGUCUUGU against XRCC6BP1 registered a seed-corrected z-score of 1.28.
With AAAGUUGCUACAGCUGUCA against SH3BP5 the figure was -2.12; with UGCUGUAAAGUUUUAGUCC against SLC35A5, -0.426.
With UGUCGUUUUUGUAUCCUUG against CAGE1 the figure was -1.32; with UCGAUGGUAAGGUAAGAGC against DNMT3B, -2.25; with UAUACUCGAAAUGUGGUUC against KIAA1586, -0.337.
On to AAAGCUGGAAUAAAUAGUC against DLX5, for which the seed-corrected z-score is -0.397.
Then UUUCAUAAUUGUCUCACUG against MTHFD2, with 0.341.
Then UGUUAUUGAAGAUGUCAGC against SLF2, with -2.1; and UAAUCUAUUGAUAUGCUGG against SLC25A32, with 0.699.
With AUAGGUGAGACGGAGGCUC against VASN the figure was 0.00423; with UACGUUUUCAGAGUAUCAC against PDCD10, 0.491; with AACUCUGCGAACACGGCCU against AQP5, -2.17.
The sequence UAUGGUUACAAAGGGAACU against ZNF669 displayed a seed-corrected z-score of 0.508.
Then AGCGUAGUCAGUGUAGACC against DNAH2, with 0.323; and UGUUUGAUGACAAGGGUUG against POLE2, with -2.32.
Then UAGUGUAAUUGGUCUAACC against POGZ, with 0.928; and UCCUGUUCCUUGAUAUUGU against GZMH, with -0.564.
With UAUGUAGUUAAGACCAUUC against IRS1 the figure was 0.431.
On to AAAUAAUCCUGUCUACUCC against BOD1, for which the seed-corrected z-score is 0.629.
Then UAAAGGUCAAGCAGUCAGU against PVRL4, with 0.651; and UGUCUUCUAAAGUAAGUGG against ZNF77, with -2.26; and UCAUCUUCUCCAACUUUUC against GINS2, with 0.362.
The sequence UCAGGGCUCAGACAGGACU against TSC22D3 showed a seed-corrected z-score of -2.02.
With AGAAGAUGAAUCACAGAGC against BAGE4 the figure was -0.377; with AAUUCCAUGAGGGCCUUCC against CDKN2AIPNLP1, -2.53; with AUUCCUGACAUUCACAUGC against ZNF439, 0.169.
For the sequence UUGGAAAGCAGUGUCUCUG against KRTAP8-1, the seed-corrected z-score came to -0.147.
With UUUUCGAUUAAACCUUUUC against C17orf58 the figure was -0.0867; with UUGCGAAUGAGGUUGUAGG against PIK3C2B, -0.721; with AUAGUCACAAAUGAAUCCG against PLS3, 0.171.
UAUAUCACCAUAUAAUCAC against ADRA2B: the seed-corrected z-score was -0.259.
Then AAUCUUGUUAUGCUCAUGG against ZBTB47, with -0.317; and UUCCAGCACAUAUCGACUC against TMEM8B, with -2.4.
Then AAACUUCACUGUUACUUGG against LYSMD1, with -0.262; and UCACGAACUGGACUUUACC against GRM7, with -0.806.
Then UCUGGUUCUUGUUCAAGUG against PCDH17, with -1.28; and UGAUGAGCGAGAAGGUACC against DLL4, with 1.41; and AAUUAGAUUACCUAAACAC against CDKL2, with 0.926.
AAUGCAACCACAGCUAUCC against THNSL1: the seed-corrected z-score worked out at 0.294.
With UGCCGUCUUACUCUUUGCG against C19orf53 the figure was -0.415; with UAUGCGGACCAAGUUGUCU against TMEM72, 0.195.
Then UGCUGGAUCAGGGAGAUAG against TRPM2, with -2.19; and AAAGCGACACUUAUCACCC against WRB, with 0.538; and “UUAUGCUUAGGUAACUUGC against AADACL3”, with -3.87.
With UUUAUCACCAGGUUAAGCC against GLUD1 the figure was -0.205; with AAGACAAUAAUGUUGCUGC against CLDN17, -0.436; with UAACCUUCAACUCGCUGCC against NYNRIN, -1.01.
As to UCAUGAUCUAUGUAGCCCG against ODF3L1, the seed-corrected z-score was -2.53.
On to UAAUGCAUCUUCAAAAUUC against LOC730338, for which the seed-corrected z-score came out at 0.94.
In turn, UAGGUAAAUAGCCUCGUGC against CEACAM19 came in with a seed-corrected z-score of 0.0325.
Sequence UUCCAUAUUUAUUAGAGCC against PURG had a seed-corrected z-score of 1.54.
Then UCGUUGUUCAAACCAUUCC against ZEB2, with -2.94; and UUUAUGGGCUCUUUUGACG against ENPP5, with -0.349; and UGACCGAUGACAGGUAUCU against MRGPRX3, with -0.02.
In turn, UUCUUUAUGCACAACUCCC against MYO1C yielded a seed-corrected z-score of -2.91.
For UACGUGAGCUUGUACAGCC against MTTP, the seed-corrected z-score was -0.0803.
With UCACUGUCAAACUCGUGCC against ARHGAP33 the figure was -2.08; with UGACAUAUGAGUUCGAUGG against ZCCHC17, 0.589; with UCGGUGAUGAGGCUGAUCC against G6PC3, -0.843.
With ACUGGAGAUAGUGCUGUUG against SUN2 the figure was -4.61.
In turn, UUGCGUUCAGGAAUAUCCG against MARK3 registered a seed-corrected z-score of 0.476.
With UCAGAUUUCAGAUCUUUGA against ANXA11 the figure was 0.136; with UUUGGGUCCUCGAUCACCC against COL8A1, -1.06.
Sequence ACCCUUAUGAAUUACACCC against PSMD1 showed a seed-corrected z-score of -4.24.
With AUAGAAUCGAUGGAAGUCC against CAMK2A the figure was 0.247; with UGUACAGAGAGGGCAUGUG against BAIAP2L2, -1.82.
Then UGCUGGUUCAACUCAUCGC against DLGAP3, with -2.34; and UGAUCUACCUGCUUGUGCC against USP17L9P, with -0.147; and AUCGUGAAGAGAUACUCCG against MAPKBP1, with 0.318.
Then AUUGUGAUGAACCUCGUCC against ARHGAP40, with -0.617; and UAAUCUGCAAGUCAAGUCU against LYSMD2, with -1.06; and UUACAAAGAAGCACGUUCA against HOXB8, with 0.191.
Consider AACAUCUCCAAUGAUAGGG against NR0B2, for which the seed-corrected z-score was -2.16.
Then UGAUGAAGUAGAGACGUGC against EXTL2, with 0.177; and UUAAUGGGAAGUUCUGGUG against ALG8, with -0.153; and UUAUCUAUAACAGAGUAUG against DCBLD2, with 0.479.
Then AUCCUUAAUGUAACUAUUG against C12orf60, with 0.108.
With UAUUCUUACUGAUCGUUUG against FLI1 the figure was -6.54.
With UUCUCGUCUAGUUUGCAUC against SH3RF3, the seed-corrected z-score was 0.155.
With UUUGUCUCUGCGGAGGUUC against EIF3D the figure was -0.479; with UGAUGUCUACAAUAUCACC against RPL21, -2.69; with AUACGAUAAGCAGAGGAGG against GLT8D1, -0.112.
For AUUCUUCUAGGCAUUGCCC against PDE6D, the seed-corrected z-score worked out at 0.469.
With UAAAUCUGCUUAUCUCUUC against TFAM the figure was -0.445.
UUAGCAAGCAUCCUUUCGC against LTN1 had a seed-corrected z-score of -0.45.
Then AAACGUACCUUGUCAUUCC against TXK, with -0.645; and UCAUGAUCUGCGAAGUUGG against CCDC75P1, with -2.24; and UCUGUGAACACCGGCAUGU against NCLN, with 2.18.
On to AAAGUGAACAUCGGGUCCC against LILRA4, for which the seed-corrected z-score is -0.351.
With UGAUAUAGCCUCCAUAUGC against INVS the figure was -0.175; with UCAGUUUACCUGAGAAGCC against C22orf39, -0.529.
Then UUUUCGGCGUGUAUCCUCG against CHMP1B, with -0.617; and UGUUUUACAAGCAAUGUCC against TEX19, with -2.08.
Then UUUUAUUCGAAAUUCUGCA against ITGB1BP1, with 0.195; and UUACGAAUGGGCAAAAUUG against ZCWPW1, with -0.169.
Regarding UUUGCAGGUAGAAUUAAGG against B3GALT5-AS1, the seed-corrected z-score was -2.65.
With UACAUUCUUGGUUUCAACC against LOC729860 the figure was 1.84.
The sequence ACAAUUUCAAGCUCCUGUC against MAGOHB registered a seed-corrected z-score of -1.58.
With UCAUUGUCUUCUAUCAAUC against FYN the figure was -0.739.
With UGACGAAAUAGUAGAAGUG against MOB3A the figure was -0.387; with UUCCAUAUUACCGAGGUCC against ALCAM, 0.291; with UUCUUACCAGUGUUGAUGG against KIF11, -2.21.
With AUCGGGAAGAGAGUGUAUC against PTAFR the figure was 0.45; with UUGCCUAUCUGGUUGAUGG against MATN1, -0.472.

These data come from PubChem BioAssay AID1159506 (National Center for Advancing Translational Sciences (NCATS), 2015).
